This is a sample that favours compounds with a hit; in the whole collection about 1.3% have one here.
IL1B NFkB inh: inhibitors of IL-1B driven NFkB p65 nuclear import, primary screen, imaging, HUVEC, IL-1B stimulus, high-content imaging; 0.43% of 94,000 active; AID 796, 2007; HUVEC IL-1B NFkB p65 nuclear translocation imaging; inhibition, % at 2 µM;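 active means inhibition above about 30% together with a positive call from visual inspection of the well image, limit read from the data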;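 further: nuclear over cytoplasmic p65 intensity ratio measured by imaging; 0% = IL-1B stimulated DMSO wells and 100% = unstimulated DMSO wells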
HUVEC tox IL1B: cytotoxicity in IL-1B stimulated HUVEC, primary screen, cytotoxicity control for IL-1B NFkB translocation project, imaging, Hoechst nuclear count, IL-1B stimulus; 0.41% of 94,000 active; AID 845, 2007; HUVEC cell count loss; cell count reduction, % at 2 µM;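 active means cell count reduction more than 3 SD above the screen-wide mean, cut at about 70% in these data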;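 further: normalized per plate to untreated control cells as the no-loss baseline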
IL1B NFkB pot: enhancers of NFkB p65 translocation in HUVEC – imaging, IL-1B stimulus, high-content imaging, primary screen; HUVEC IL-1B NFkB p65 nuclear translocation imaging; activation, % at 2 µM; 0.3% of 94,000 active; AID 819, 2007;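 active means activation above 40%, about the mean plus 3 SD, also judged a hit on visual image review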;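 further: percent activation is computed from the nuclear over cytoplasmic p65 intensity ratio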
Insulin prom inh: inhibitors of insulin promoter-driven GFP, primary screen, imaging, TRM-6 cells (human fetal islet line), eGFP reporter, cell count; reporter expression induced with tamoxifen; inhibition, % at 2 µM; 0.9% of 130,000 active; AID 1273, 2008;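 active means inhibition above the mean plus 3 SD, with well images judged a real hit on visual review, cut at about 60% in these data, passing the limit was not always enough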
The depositor's hits bear a star.

How did O=C(Nc1ccn(Cc2ccc(Cl)cc2)n1)c1ccc2c(c1)OCO2 do in these assays?
IL1B NFkB inh: -4.8; HUVEC tox IL1B: 1.4; IL1B NFkB pot: 4.8; Insulin prom inh: 76.9*

Results for O=C(NO)c1ccc(C(=O)N(C2CCCCC2)C2CCCCC2)cc1 ?
IL1B NFkB inh: -43.5; HUVEC tox IL1B: 1.1; IL1B NFkB pot: 43.5*; Insulin prom inh: -11.5

How did CCC(=O)Nc1nc(-c2ccccc2)nc(SC)c1C(C)=O do in these assays?
Insulin prom inh: -63.6

Results for COc1ccc(/C=N/n2c(N)nc3ccccc32)cc1OC ?
IL1B NFkB inh: 1.2; HUVEC tox IL1B: 1.4; IL1B NFkB pot: -1.2; Insulin prom inh: 75.0*

How did CS(=O)(=O)c1nc(-c2cccs2)cc(C(F)(F)F)n1 do in these assays?
IL1B NFkB inh: 30.6*; HUVEC tox IL1B: 0.0; IL1B NFkB pot: -30.6; Insulin prom inh: 6.9

What do the screens show for `O=C(Nc1c2c(nc3ccccc13)CCCC2)c1ccccc1F`?
Insulin prom inh: 64.3*

How did S=c1[nH]nc(-c2ccccc2Cl)n1CC1CCCO1 (stereo unspecified) do in these assays?
IL1B NFkB inh: -23.4; HUVEC tox IL1B: 70.3*; IL1B NFkB pot: 23.4; Insulin prom inh: 44.4

How did Cc1c(NC(=O)CCCCCN2C(=O)c3ccccc3C2=O)c(=O)n(-c2ccccc2)n1C do in these assays?
Insulin prom inh: 7.1

How did CC(C)c1ccc(-c2nn(-c3ccccc3)cc2C2C(C#N)=C(N)OC3=C2C(=O)CC(C)(C)C3)cc1 (stereo unspecified) do in these assays?
IL1B NFkB inh: -6.0; HUVEC tox IL1B: -4.6; IL1B NFkB pot: 6.0; Insulin prom inh: -24.3

Results for Cc1cccc(-n2nc(C)cc2N)c1 ?
IL1B NFkB inh: -17.9; HUVEC tox IL1B: 14.7; IL1B NFkB pot: 17.9; Insulin prom inh: -14.3

What do the screens show for `CCOc1ccc(NC(=O)CSc2nnc(C(C)C)n2CC)cc1`?
IL1B NFkB inh: -57.3; HUVEC tox IL1B: 94.7*; IL1B NFkB pot: inconclusive; Insulin prom inh: 7.7

What do the screens show for `O=C(Oc1ccc2c(=O)c(Cl)coc2c1)c1ccncc1`?
IL1B NFkB inh: -19.1; HUVEC tox IL1B: -3.8; IL1B NFkB pot: 19.1; Insulin prom inh: 81.8*

Results for CCCC(C)NC(=O)CSc1nc2ccc(C)cc2[nH]1 (stereo unspecified) ?
Insulin prom inh: -27.3

Results for COC(=O)/C(C#N)=C1/C=Cc2ccccc2N1C ?
IL1B NFkB inh: -2.6; HUVEC tox IL1B: -42.5; IL1B NFkB pot: 2.6; Insulin prom inh: 81.2*

How did CCCOC(=O)NC(CC)COC(=O)Nc1cccc(C)c1C (stereo unspecified) do in these assays?
IL1B NFkB inh: -3.6; HUVEC tox IL1B: 7.8; IL1B NFkB pot: 3.6

What do the screens show for `CCOC(=O)c1cnc(SCC(=O)Nc2cc(OC)cc(OC)c2)nc1N`?
IL1B NFkB inh: -50.3; HUVEC tox IL1B: -22.0; IL1B NFkB pot: 50.3*

Results for CN(C)c1ccc(/C=N/NC(=O)c2ccccc2)cc1 ?
Insulin prom inh: -10.0

How did COC(=O)c1cc(OC)c(OCc2cc(C(=O)OC)oc2C)c(OC)c1 do in these assays?
IL1B NFkB inh: 25.5; HUVEC tox IL1B: 88.6*; IL1B NFkB pot: -25.5; Insulin prom inh: -36.8

What do the screens show for `CCCCn1c(SCC(=O)N2CCOCC2)nnc1-c1ccoc1C`?
IL1B NFkB inh: 29.6; HUVEC tox IL1B: 85.8*; IL1B NFkB pot: -29.6; Insulin prom inh: 29.0

Results for CNc1nc(-c2ccccc2)cc(C)c1S(C)(=O)=O ?
Insulin prom inh: -16.3

How did c1ccc(Nc2nc3ccccc3o2)cc1 do in these assays?
IL1B NFkB inh: 13.7; HUVEC tox IL1B: -23.6; IL1B NFkB pot: -13.7; Insulin prom inh: 67.9*

How did CN(C)c1ccc(/C=N/NC(=O)c2ccc(Cl)cc2)cc1 do in these assays?
IL1B NFkB inh: 50.1*; HUVEC tox IL1B: -30.5; IL1B NFkB pot: -50.1; Insulin prom inh: -196.4

How did COc1ccc(C2C3=C(CC(C)(C)CC3=O)OC(N)=C2[N+](=O)[O-])cc1 (stereo unspecified) do in these assays?
Insulin prom inh: -7.4

What do the screens show for `COc1ccccc1NC(=S)N1CCC(c2nc3cc(C)c(C)cc3[nH]2)CC1`?
IL1B NFkB inh: 55.8*; HUVEC tox IL1B: -15.0; IL1B NFkB pot: -55.8; Insulin prom inh: -22.6

What do the screens show for `CC(=O)N1CCc2cc(S(=O)(=O)CCC(=O)N3CCN(C(=O)c4ccco4)CC3)ccc21`?
IL1B NFkB inh: -5.5; HUVEC tox IL1B: 85.6*; IL1B NFkB pot: 5.5; Insulin prom inh: -6.5

What do the screens show for `O=C(CSc1ncnc2c1cnn2CCO)Nc1cccc(C(F)(F)F)c1`?
Insulin prom inh: 8.3

How did COc1ccccc1-c1cc(SC)c(C#N)c(=O)o1 do in these assays?
Insulin prom inh: -25.8
